This passage reports outcome and AC50 results from PubChem BioAssay (EPA / NIEHS).

Several values for one entry are separate records, joined by “and”; a condition that tells them apart may be missing. Equal entries are not always repeated. Some compounds were tested as several samples or in several runs, with calls that do not always agree. Activity calls are given as the source filed them. Rule for the calls: active = hit-call score of the fitted dose curve at least 0.9, where 1 is the maximum; inactive = score below 0.9.

Read-out in assay [1]: Collagen I, COL1A1 (gene 1277)
The experiment in a line: BSK_MyoF_CollagenI: BioMAP Diversity Plus: MyoF Assay for Collagen I Biomarker Activity (AID 2284238). Particulars: primary human lung fibroblasts. The essentials:
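Primary human lung fibroblasts (MyoF system) treated 24 h; Collagen I quantified by ELISA and fitted in positive direction against DMSO. Parallel SRB total-protein staining assessed overt cytotoxicity.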

Read-out in assay [2]: Interleukin 17F (IL17F), IL17F (gene 112744)
The experiment in a line: BSK_BT_xIL17F: BioMAP Diversity Plus: BT Assay for Interleukin 17F (IL17F) Biomarker Activity (AID 2284243). The settings on record: primary human B cells with PBMC. The essentials:
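Human PBMC co-cultured with B cells, compound exposure 24 h; secreted IL-17F quantified by Luminex xMAP, referenced to DMSO control. PBMC viability measured in parallel by Alamar Blue reduction.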

Read-out in assay [3]: Actin alpha 1 (ACTA1), ACTA1 (gene 58)
The experiment in a line: BSK_MyoF_ACTA1: BioMAP Diversity Plus: MyoF Assay for Actin alpha 1 (ACTA1) Biomarker Activity (AID 2284244). Particulars: primary human lung fibroblasts. The essentials: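 MyoF fibroblast system (human lung); a-SMA quantified via ELISA at 24 h; DMSO-normalised, gain-of-signal endpoint.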

Read-out in assay [4]: Interleukin 2 (IL2), IL2 (gene 3558)
The experiment in a line: BSK_BT_xIL2: BioMAP Diversity Plus: BT Assay for Interleukin 2 (IL2) Biomarker Activity (AID 2284245). The settings on record: primary human B cells with PBMC. The essentials: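 Co-cultures of primary human B cells and PBMC are treated with chemical and sampled at 24 h. IL-2 secretion is quantified by Luminex xMAP, with DMSO-treated wells as baseline.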

Read-out in assay [5]: Collagen IV, COL4A1 (gene 1282)
The assay can be described thus: BSK_MyoF_CollagenIV: BioMAP Diversity Plus: MyoF Assay for Collagen IV Biomarker Activity (AID 2284247). The settings on record: primary human lung fibroblasts. The essentials:
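Lung fibroblasts (human primary) treated with chemicals were assayed after 24 h for Collagen IV using an ELISA, with DMSO serving as negative control and baseline for a positive-direction fit.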

Read-out in assay [6]: Monokine induced gamma interferon (MIG), CXCL9 (gene 4283)
The experiment in a line: BSK_KF3CT_MIG: BioMAP Diversity Plus: KF3CT Assay for Monokine induced gamma interferon (MIG) Biomarker Activity (AID 2284248). The settings on record: primary human keratinocytes with fibroblasts. The essentials:
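Human keratinocyte–foreskin fibroblast co-culture; MIG measured by ELISA 24 h after chemical dosing, fitted upward versus DMSO. Cytotoxicity was assessed in parallel cultures by SRB total-protein staining read at 560 nm.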

Read-out in assay [7]: Vascular cell adhesion molecule 1 (VCAM1), VCAM1 (gene 7412)
The assay can be described thus: BSK_BF4T_VCAM1: BioMAP Diversity Plus: BF4T Assay for Vascular cell adhesion molecule 1 (VCAM1) Biomarker Activity (AID 2284249). The settings on record: primary human bronchial epithelial cells with fibroblasts. The method in brief: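 Cell-surface VCAM-1 quantified by ELISA after 24 h chemical exposure of human bronchial epithelial/dermal fibroblast co-cultures, with SRB staining in parallel wells for cytotoxicity; DMSO baseline, positive-direction fitting.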

Read-out in assay [8]: Collagen I, COL1A1 (gene 1277)
The assay can be described thus: BSK_hDFCGF_CollagenI: BioMAP Diversity Plus: hDFCGF Assay for Collagen I Biomarker Activity (AID 2284250). The settings on record: primary human foreskin fibroblasts. The essentials: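 Readout: Collagen I by ELISA after 24 h compound treatment of primary human foreskin fibroblasts. Endpoint analysed for increases relative to DMSO; total protein by SRB in parallel wells flagged cytotoxicity.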

Read-out in assay [9]: Interferon-inducible T-cell alpha chemoattractant (ITAC), CXCL11 (gene 6373)
The assay can be described thus: BSK_hDFCGF_ITAC: BioMAP Diversity Plus: hDFCGF Assay for Interferon-inducible T-cell alpha chemoattractant (ITAC) Biomarker Activity (AID 2284251). Particulars: primary human foreskin fibroblasts. The method in brief: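 I-TAC levels were read by ELISA on human dermal foreskin fibroblast primary cultures 24 h after dosing, analysed against DMSO in the positive direction. Cytotoxicity was assessed alongside by sulforhodamine B total-protein staining.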

Read-out in assay [10]: Plasminogen activator inhibitor-1 (PAI1), SERPINE1 (gene 5054)
The assay can be described thus: BSK_KF3CT_PAI1: BioMAP Diversity Plus: KF3CT Assay for Plasminogen activator inhibitor-1 (PAI1) Biomarker Activity (AID 2284252). The settings on record: primary human keratinocytes with fibroblasts. The method in brief: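 In this co-culture of primary human keratinocytes and foreskin fibroblasts, PAI-1 was measured by ELISA at 24 h and fitted upward from DMSO.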

Read-out in assay [11]: Monocyte Chemoattractant Protein-1 (MCP1), CCL2 (gene 6347)
The assay can be described thus: BSK_IMphg_MCP1: BioMAP Diversity Plus: IMphg Assay for Monocyte Chemoattractant Protein-1 (MCP1) Biomarker Activity (AID 2284253). Particulars: primary human endothelial cells with macrophages. The essentials: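 ELISA readout of MCP-1 at 24 hours in IMphg co-cultures of venular endothelial cells and macrophages, normalised to DMSO; parallel cultures stained with sulforhodamine B for overt cytotoxicity.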

Read-out in assay [12]: Interleukin-8 (IL8), CXCL8 (gene 3576)
The assay can be described thus: BSK_KF3CT_IL8: BioMAP Diversity Plus: KF3CT Assay for Interleukin-8 (IL8) Biomarker Activity (AID 2284254). Particulars: primary human keratinocytes with fibroblasts. The essentials: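 Human keratinocyte/foreskin fibroblast co-culture dosed 24 h; IL-8 measured by ELISA relative to DMSO. Parallel cultures stained with SRB for total protein to flag cytotoxicity.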

Read-out in assay [13]: Plasminogen activator inhibitor-1 (PAI1), SERPINE1 (gene 5054)
The experiment in a line: BSK_MyoF_PAI1: BioMAP Diversity Plus: MyoF Assay for Plasminogen activator inhibitor-1 (PAI1) Biomarker Activity (AID 2284256).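 For outcome: PAI-1 read 24 h after compound addition.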 The settings on record: primary human lung fibroblasts. The method in brief: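 Primary human lung fibroblasts treated with chemical for 24 h; PAI-1 levels quantified by ELISA relative to DMSO. Cytotoxicity was assessed in parallel cultures by SRB total-protein staining (0.1% SRB after 10% TCA fixation, 560 nm).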

Read-out in the next assay: CD69, CD69 (gene 969)
The experiment in a line: BSK_IMphg_CD69: BioMAP Diversity Plus: IMphg Assay for CD69 Biomarker Activity (AID 2284257). The settings on record: primary human endothelial cells with macrophages. The method in brief: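 Readout is ELISA for CD69 in primary human venular endothelial cell/macrophage co-culture, taken at 24 h post-dosing. SRB staining of parallel cultures gauged overt cytotoxicity; signal increase versus DMSO defined activity.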

Read-out in assay [14]: Eotaxin 3, CCL26 (gene 10344)
The experiment in a line: BSK_BF4T_Eotaxin3: BioMAP Diversity Plus: BF4T Assay for Eotaxin 3 Biomarker Activity (AID 2284258). Particulars: primary human bronchial epithelial cells with fibroblasts. The method in brief:
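ELISA measurement of Eotaxin-3 after 24 h chemical exposure in a bronchial epithelial/dermal fibroblast co-culture, with DMSO as baseline. Parallel SRB staining (0.1% SRB after 10% TCA fixation, 560 nm) flagged overt cytotoxicity.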

Read-out in assay [15]: Monocyte Chemoattractant Protein-1 (MCP1), CCL2 (gene 6347)
The assay can be described thus: BSK_BF4T_MCP1: BioMAP Diversity Plus: BF4T Assay for Monocyte Chemoattractant Protein-1 (MCP1) Biomarker Activity (AID 2284259). The settings on record: primary human bronchial epithelial cells with fibroblasts. The essentials:
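MCP-1 ELISA readout taken 24 h after dosing in the BF4T system (bronchial epithelial cells plus dermal fibroblasts). Parallel SRB total-protein staining flagged cytotoxicity; DMSO served as baseline, positive fitting direction.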

Assay [16] is described as follows: CCTE_Mundy_HCI_hNP1_Casp3_7: CCTE's Caspase-Glo 3/7 Assay in human neuroprogenitor cells for Apoptosis, Mundy Lab (AID 2284240). The essentials:
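Apoptosis is scored by activated caspase-3/7 luminescence in WA09-derived neural progenitor cells, measured 26.5 h after chemical dosing. Values represent gain of signal relative to DMSO vehicle.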

A short description of assay [17]: CCTE_Mundy_HCI_Cortical_NOG_BPCount: CCTE's Neurite Outgrowth Assay in rat cortical cells for Branch Point Count, Mundy Lab (AID 2284237). The essentials: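 Measured 50.33 h after dosing, this morphology endpoint uses rat primary cortical cultures labelled for betaIII-tubulin. Branch points are quantified by high-content imaging, with DMSO as negative control and baseline.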

On to `O=C(O)C(F)(F)C(F)(F)C(=O)O`, for which the outcome in [1], in assay [2], in assay [3], in [4], in [5] and in [6] was inactive. Further, the result in assay [7], in assay [8], in assay [9], in assay [10], in assay [11] and in [12] was inactive. Further, the outcome in assay [13] was “inactive”; with CD69, CD69 (gene 969) it was “inactive”; in [14] it was “inactive”; in assay [15], “inactive”.

For the compound `CC(O)C(F)(F)C(F)(F)F` (stereo unspecified), the outcome in assay [1], in [2], in assay [3], in [4], in assay [5] and in [6] was inactive. The result in assay [7], in assay [8], in assay [9], in [10], in [11] and in assay [12] was inactive. Further, the outcome in [13] was “inactive”; with CD69, CD69 (gene 969), “inactive”; in assay [14] it was “inactive”; in assay [15] it was “inactive”.

Turning to `O=S(=O)(F)C(F)(F)C(F)(F)C(F)(F)C(F)(F)C(F)(F)C(F)(F)C(F)(F)C(F)(F)F`, the result in [1], in assay [2], in assay [3], in [4], in [5] and in assay [6] was inactive. Besides, the result in [7], in assay [8], in [9], in [10], in assay [11] and in assay [12] was inactive. Further, the outcome was “inactive” in assay [13]; “inactive” with CD69, CD69 (gene 969); “inactive” in [14]; “inactive” in assay [15].

In general, AC50 refers to the midpoint of the concentration-response curve, whichever way the signal moves. Regarding `OCC(F)(F)OC(F)(F)C(F)(F)OC(F)(F)C(F)(F)OC(F)(F)F`, the half-maximal activity concentration (AC50) is 39.9 µM (active) and 22.1 µM (active) in assay [1]; 30 µM (active) and 22.2 µM (active) in [2]; 18.3 µM (active) and 11.5 µM (active) in assay [3]; 53.9 µM (active) and 23.4 µM (active) in assay [4]; 58.5 µM (active) and 45.8 µM (active) in [6]; 43.8 µM (active) and 44 µM (active) in assay [10]. The AC50 was 45.6 µM (active) in assay [11]; 46.5 µM (active) and 50.9 µM (active) in [12]; 20.9 µM (active) in [13]; 48.6 µM (active) and 7.29 µM (active) with CD69, CD69 (gene 969); 49.2 µM (active) in [14]; 44.8 µM (active) and 22.6 µM (active) in assay [15]. The compound was classed as inactive in assay [16], in assay [5], in assay [7], in assay [8], in assay [9] and in assay [11]. Besides, the result in [13] and in [14] was inactive.

As for `CCCCC(CC)COP(=O)(Oc1ccccc1)Oc1ccccc1` (stereo unspecified), the compound was called inactive in assay [17]. For the same compound, the half-maximal activity concentration (AC50) in [1] is 9.47 µM (active); in assay [2] it was 20 µM (active); in [3], 8.64 µM (active); in [4], 20 µM (active); in [5], 3.97 µM (active); in assay [13] it was 16 µM (active).

Consider `OCC(F)(F)OC(F)(F)C(F)(F)OC(F)(F)CO`, for which the outcome in assay [1], in assay [2], in assay [3], in assay [4], in assay [5] and in assay [6] was inactive. For the same compound, the result in assay [7], in [8], in assay [9], in [10], in assay [11] and in [12] was inactive. Further, the outcome was “inactive” in [13]; “inactive” with CD69, CD69 (gene 969); “inactive” in [14]; “inactive” in assay [15].
